# Screens (PubChem BioAssay)
# KAT2A inh – qHTS Assay for Inhibitors of GCN5L2 | Histone acetyltransferase KAT2A (Homo sapiens), Q92830 | AID 504327, 2011 | Potency, µM (top dose mostly 58.9 µM), without a hit: top-dose activity change, negative = inhibition, hits mostly inhibitors | GCN5L2 HAT assay, ThioGlo1 CoA-SH fluorescence | hit rate 0.21% among 390,000; further: on the % scale 0 is the no-effect control and ±100 the full control effect
# Target sequence (Q92830 whole entry, looked up): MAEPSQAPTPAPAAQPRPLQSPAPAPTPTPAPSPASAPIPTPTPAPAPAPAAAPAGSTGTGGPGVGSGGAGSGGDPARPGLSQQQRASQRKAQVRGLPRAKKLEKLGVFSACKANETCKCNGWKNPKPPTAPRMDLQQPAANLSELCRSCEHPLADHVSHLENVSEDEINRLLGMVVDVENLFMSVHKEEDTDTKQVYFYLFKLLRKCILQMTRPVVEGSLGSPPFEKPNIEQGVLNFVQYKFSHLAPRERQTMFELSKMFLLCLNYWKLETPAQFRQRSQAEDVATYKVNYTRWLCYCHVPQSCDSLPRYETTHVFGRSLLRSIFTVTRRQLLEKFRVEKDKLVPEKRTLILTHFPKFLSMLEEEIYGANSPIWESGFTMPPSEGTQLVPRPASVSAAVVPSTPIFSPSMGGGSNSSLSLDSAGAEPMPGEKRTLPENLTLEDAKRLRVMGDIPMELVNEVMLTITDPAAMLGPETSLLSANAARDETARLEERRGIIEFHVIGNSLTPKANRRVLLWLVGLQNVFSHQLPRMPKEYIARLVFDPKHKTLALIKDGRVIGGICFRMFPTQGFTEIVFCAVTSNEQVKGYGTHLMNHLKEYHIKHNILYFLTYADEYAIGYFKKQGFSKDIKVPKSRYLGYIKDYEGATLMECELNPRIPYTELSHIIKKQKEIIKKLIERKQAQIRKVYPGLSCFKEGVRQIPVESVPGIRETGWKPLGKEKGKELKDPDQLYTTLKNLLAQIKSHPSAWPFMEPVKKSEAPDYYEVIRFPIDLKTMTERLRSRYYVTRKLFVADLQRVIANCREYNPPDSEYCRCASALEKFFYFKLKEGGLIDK
#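 GCN5L2 (20nM final) in 50mM HEPES, 0.1mM EDTA pH 7.5, 0.01% Tween-20 was preincubated 15 min at room temperature with compound, then given ThioGlo1 (50uM), H3(1-25) peptide (75uM) and acetyl-CoA (70uM); CoA-thiol fluorescence (Ex340/Em540) was read at 0 and 20 min.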
# PTAP TSG101 blk – qHTS Assay for Iinhibitors of HIV-1 Budding by Blocking the Interaction of PTAP/TSG101; Tumor susceptibility gene 101 protein (Homo sapiens), Q99816; Fluorescence polarization, FITC-PTAP peptide / Tsg101 binding; Potency, µM (titrated, usually from 115 µM), for the others: top-dose activity change, negative = inhibition, hits mostly inhibitors; 340,000 tested, under 10 active; active means well fitted inhibition curve with a large enough effect in the main read-out, with a control signal flat, not every such curve was filed as active; inconclusive means small, poorly fitted or top-dose-only effect, or effect the other way, or a change in a side signal; inactive means no such curve, though single readings can be large or run the other way; further: % of control where 0% means no effect
#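 Fluorescence polarization binding of Tsg101 binding domain (10 uM final) to FITC-labeled PTAP peptide (50 nM final) in HEPES pH 7.5 buffer with NaCl, Tween 20, EDTA, TCEP. Compounds added before peptide; binding 20 min at RT.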
# VDR inhibitor – Inhibitors of the vitamin D receptor (VDR): qHTS | Potency, µM, for inactives: max response, negative = inhibition, actives largely listed as inhibitors | hit rate 0.93% among 400,000 | AID 504847, 2011 | VDR-SRC2-3 peptide fluorescence polarization, 2 h | Vitamin D3 receptor (Homo sapiens), P11473; further: on the % scale 0 is the no-effect control and ±100 the full control effect
#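 Inhibition of the VDR/SRC2-3 peptide interaction is quantified by fluorescence polarization. Compounds (23 nl, pintool) incubate with the reagents for 2 hours at ambient room temperature.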
# USP1 inh – Inhibitors of USP1/UAF1: Primary Screen; recombinant USP1/UAF1, Ub-Rhodamine cleavage fluorescence; AID 743255, 2014; hit rate 0.23% among 390,000; Potency, µM (top dose mostly 57.1 µM), for inactives: at the highest dose activity change, negative = inhibition, usual class: inhibitors; Ubiquitin carboxyl-terminal hydrolase 1 (Homo sapiens), O94782; further: on the % scale 0 is the no-effect control and ±100 the full control effect; nearly all actives have a fitted effect of over 60% in size
#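 USP1/UAF1 complex (1 nM) preincubated 15 min at room temperature with compound, then Ub-Rho substrate (150 nM final) added. Kinetic fluorescence at 480/540 nm over 6 reads at 60 s intervals; 50 mM HEPES pH 7.8, 0.5 mM EDTA, 0.1 mg/ml BSA, 1 mM TCEP, 0.01% Tween-20.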
# PLK1 PBD inh – qHTS for Inhibitors of PLK1-PDB (polo-like kinase 1 - polo-box domain): Primary Screen; Serine/threonine-protein kinase PLK1 (Homo sapiens), P53350; Plk1 PBD binding of FITC phosphopeptide, fluorescence polarization; Potency, µM, without a hit: max response, negative = inhibition, hits mostly inhibitors; hit rate 2.8% among 360,000; further: series mostly up to about 57 µM; on the % scale 0 is the no-effect control and ±100 the full control effect; nearly all actives have a fitted effect of over 65% in size
# Numbers without * were called inactive; ? = inconclusive; nt = no result shown; ! = a repeat was not active. The list is not random: actives were taken first. Their share in the collection is about 3%. Unless noted, the call rests on the fitted dose curve; in most records, active means well fitted curve in the direction sought with a large enough effect; inconclusive means small, poorly fitted or top-dose-only effect, or another doubt; inactive means no such curve, though single readings can be large; an effect the other way counts as inactive or inconclusive. Potency means the concentration at half of the fitted maximal effect.
SMILES,KAT2A inh,PTAP TSG101 blk,VDR inhibitor,USP1 inh,PLK1 PBD inh
S=C(NCc1ccccc1)N1CCn2cccc2C1c1ccncc1 (stereo unspecified),-5%,-4%,-14%,?,17µM*
CCOC(=O)CCSc1n[nH]c(=S)s1,?,-3%,17%,6%,?
O=C(C[n+]1ccccc1)N/N=C/c1ccccc1C(F)(F)F,-15%,-4%,37%,-17%,1%
NC(=O)C1CCN(C2=C(NS(=O)(=O)c3ccccc3)C(=O)c3ccccc3C2=O)CC1,-7%,-9%,-3%,-17%,-18%
C#CCOC(=O)Nc1cccn(Cc2c(Cl)cccc2Cl)c1=O,0%,-1%,-9%,-16%,-5%
COc1ccc(OC)c(CN2C(=O)CSCC2(C)C(=O)NCc2ccccc2)c1 (stereo unspecified),nt,nt,nt,nt,-1%
COc1ccc(NC(=O)Cn2cnc3ccc(S(=O)(=O)N4CCC(C)CC4)cc3c2=O)c(OC)c1,0%,nt,4%,-4%,nt
CC1CCCCC1NC(=O)CSc1nncn1N (stereo unspecified),-4%,-1%,-7%,-17%,21µM*
Nc1ccc(S(=O)(=O)NC2=NCCCCC2)cc1,-24%,-4%,-4%,-7%,-8%
CSc1ccccc1C(=O)C1CCCN(C(=O)c2cncs2)C1 (stereo unspecified),1%,-3%,32µM*,-20%,13µM*
O=c1[nH][nH]c2c1C(c1ccc(F)cc1)OC(CCc1ccccc1)C2 (stereo unspecified),nt,nt,nt,nt,11µM*
CCOC(=O)c1c(-c2cccc([N+](=O)[O-])c2)csc1NC(=O)CCCOc1ccccc1OC,-7%,-4%,5%,-24%,30µM*
CCCN(CCC)C1CC(=O)N(Cc2ccccc2)C1=O (stereo unspecified),0%,-1%,-2%,1%,-14%
CC(Nc1nc(-c2ccc3c(c2)NC(=O)CO3)cs1)c1ccccc1 (stereo unspecified),-10%,-1%,-8%,-6%,17µM*
N#Cc1cc2c([nH]c1=S)CCCCCC2,-1%,-4%,-7%,7%,27µM*
CCc1cc(=O)oc2c(CNCc3ccccc3F)c(O)c(Cl)cc12,-14%,-3%,-17%,-2%,30µM*
CCOc1ccccc1NS(=O)(=O)c1ccc2c(c1)oc(=O)n2C,-9%,nt,-9%,-14%,nt
COC(=O)Cc1c(C)c2cc3c(c(C)c2oc1=O)OCN(CCc1ccc(F)cc1)C3,28µM*,nt,6%,-9%,nt
O=[N+]([O-])c1cc(S(=O)(=O)N2CCCC2)ccc1O,2%,-2%,0%,-17%,-13%
CCC(C)n1c(=N)c(C(=O)NCc2ccco2)cc2c(=O)n3cc(C)ccc3nc21 (stereo unspecified),-5%,nt,-22%,-29%,nt
COCCNC(=O)Cn1nc(N2CCN(c3ccccc3OC)CC2)ccc1=O,3%,nt,7%,-17%,nt
COc1ccc(N=Cc2nc(-c3ccccc3)oc2OC(C)=O)cc1,-3%,-3%,28µM*,-23%,?
CCOC(=O)c1ccccc1NC(=O)N(C(C)C)C1CCN(C(C)=O)CC1,-13%,nt,11%,-15%,nt
CCC(C)(C)NC(=O)C(c1ccc(C)cc1)N(CCN1CCOCC1)C(=O)CNC(=O)c1cccs1 (stereo unspecified),0%,-1%,-9%,-7%,30µM*
O=C(O)c1ccc(-c2ccccc2Cl)o1,-5%,0%,141µM*!,-7%,-10%
SMILES,KAT2A inh,PTAP TSG101 blk,VDR inhibitor,USP1 inh,PLK1 PBD inh
COc1ccccc1-c1nccc(Nc2ccc(F)cc2)n1,-18%,nt,50µM*,nt,nt
CCOC(=O)/C(C#N)=C1/C=Nc2ccccc2N1,?,-3%,7%,-14%,-1%
CC(=O)Nc1ccc(S(=O)(=O)Oc2cccc(/C=C3\SC(N)=NC3=O)c2)cc1,2%,-1%,35µM*,-1%,4.2µM*
COc1ccccc1C1CC(c2cccs2)=Nc2ccccc2S1 (stereo unspecified),-5%,-6%,-20%,-9%,-18%
CC1(C)C2CCC1(C)C(SC(=N)N)C2 (stereo unspecified),nt,-1%,-16%,-15%,2%
CC1=C(C)C(=O)N(c2ccccn2)C1=O,-3%,-2%,-4%,-19%,-3%
C=C(C(=O)c1ccccc1)C(C)C(=C)C(=O)c1ccccc1,-5%,-11%,79µM*,-15%,2%
CCCC[C@@H](C)/C=C(C)/C=C(\C)C(=O)NC1=C[C@@](O)(/C=C/C=C/C=C/C(=O)NC2=C(O)CCC2=O)[C@@H]2O[C@@H]2C1=O,?,nt,2.2µM*,nt,nt
COc1ccc2c3c(ccc2c1)C(=O)/C(=C/O)CC3,nt,-3%,-29%,-25%,4.2µM*
N/C(=N\OC(=O)c1ccc(Cl)cc1Cl)c1ccccn1,3%,-6%,-11%,-13%,?
NC(=O)CN1C(=O)C2CCCCN2C(=O)c2ccccc21 (stereo unspecified),-4%,-9%,-7%,-12%,0%
CCOC(=O)c1c(NC(=O)c2cc(-c3ccc(OC)c(OC)c3)on2)sc(C)c1C,-5%,nt,-8%,-21%,nt
Cc1ccc(NC(=O)C2CCN(C(=O)[C@@H]3Cc4ccccc4CN3)CC2)cc1,-6%,-6%,9%,-10%,-14%
c1ccc(OCc2nnc3sc(-c4cccs4)nn23)cc1,-24%,0%,?,-20%,5.3µM*
CC(C)CC(NC(=O)CC12CC3CC(CC(C3)C1)C2)C(=O)NC1=NCCS1 (stereo unspecified),-5%,-2%,71µM*,-18%,15µM*
Nc1nc2ccc(Br)cc2o1,nt,-2%,7%,1%,15%
CC(C(=O)NC1CCCC1)N1CCN(Cc2ccccc2)CC1 (stereo unspecified),-15%,-1%,7%,-21%,-15%
O=C1C2C(C(=O)N1CCc1ccccc1)C1C=CC2C12CC2 (stereo unspecified),-5%,-9%,8%,-2%,0%
CCOc1cc(C2C(C#N)=C(N)SC(N)=C2C#N)ccc1OCCN1CCOCC1,-30%,-3%,?,-8%,27µM*
O=C(CN1C(=O)c2ccccc2C1=O)NCc1ccccn1,1%,-9%,-3%,-2%,-8%
Cn1nc(C(C)(C)C)cc1NC(=O)C1(C)CCN1C(=O)CC(c1ccccc1)c1ccccc1 (stereo unspecified),nt,nt,nt,nt,-4%
Cc1ccccc1NC(=S)Nn1cnnc1,-8%,-1%,?,-3%,15µM*
CCOc1ccc(NC(=O)CC2C(=O)N(c3cccc(C)c3)C(=O)N2CCC2=CCCCC2)cc1 (stereo unspecified),-8%,nt,-24%,-26%,nt
COc1ccc(CCNC(=O)c2ccc3c(c2)NC(=O)C(C(C)C)N3)cc1OC (stereo unspecified),-3%,-2%,-5%,?,-3%
